Experimental data taken from the supplement of paper PMC6555819.

Experiments:
Assay in all cases: PBM binding z-score (relative to random genomic background probes); higher = stronger binding; sequences stand for … in GC…GCGATTGACAGCGTAGAATGAAGG
[1] = tested on: PPARg:RXRa DBDmut IVT, anti-RXR (DBD mutation: RXRa K156A/R161A, NR concentration 270 nM, RXRa partner concentration 90 nM)
Procedure, shortened: (§1)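 Binding buffer was PBS pH 7.4 with 2% milk, 0.02% Triton X-100, 1 mM DTT, 0.2 mg/mL BSA and 0.4 mg/ml salmon testes DNA. In it, ligand-free nuclear receptor dimers were incubated 1 h on custom Agilent 4×180K protein-binding microarrays carrying double-stranded probes. Antibodies against each partner (one per run) detected binding, and z-scores were calculated against random background probes after regression normalization of scanned fluorescence.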

[2] = tested on: PPARg:RXRa IVT, anti-PPARg (NR concentration 270 nM, RXRa partner concentration 90 nM)
Procedure, shortened: as §1

[3] = tested on: PPARg DBDmut:RXRa IVT, anti-PPARg (DBD mutation: PPARg1 K132A/R137A, NR concentration 270 nM, RXRa partner concentration 90 nM)
Procedure, shortened: as §1

[4] = tested on: PPARg DBDmut IVT, anti-PPARg (DBD mutation: PPARg1 K132A/R137A, NR concentration 270 nM)
Procedure, shortened: as §1

[5] = tested on: PPARg homodimer (NR concentration 180 nM)
Procedure, shortened: as §1

[6] = tested on: PXR:RXRa (NR concentration 270 nM, RXRa partner concentration 90 nM)
Procedure, shortened: as §1

[7] = tested on: PXR homodimer (NR concentration 270 nM)
Procedure, shortened: as §1

[8] = tested on: RARa:RXR (NR concentration 270 nM, RXRa partner concentration 90 nM)
Procedure, shortened: as §1

[9] = tested on: RARa homodimer (NR concentration 270 nM)
Procedure, shortened: as §1

[10] = tested on: RARb:RXRa (NR concentration 270 nM, RXRa partner concentration 90 nM)
Procedure, shortened: as §1

[11] = tested on: RARb homodimer (NR concentration 270 nM)
Procedure, shortened: as §1

[12] = tested on: RARg:RXRa (NR concentration 270 nM, RXRa partner concentration 90 nM)
Procedure, shortened: as §1

[13] = tested on: RARg homodimer (NR concentration 270 nM)
Procedure, shortened: as §1

[14] = tested on: RXRa DBDmut IVT, anti-RXR (DBD mutation: RXRa K156A/R161A, NR concentration 90 nM)
Procedure, shortened: as §1

[15] = tested on: RXRa homodimer (NR concentration 180 nM)
Procedure, shortened: as §1

[16] = tested on: THRa:RXRa (NR concentration 90 nM, RXRa partner concentration 90 nM)
Procedure, shortened: as §1

[17] = tested on: THRa homodimer (NR concentration 90 nM)
Procedure, shortened: as §1

[18] = tested on: VDR homodimer (NR concentration 270 nM)
Procedure, shortened: as §1

Sequence	PBM binding z-score [1]	PBM binding z-score [2]	PBM binding z-score [3]	PBM binding z-score [4]	PBM binding z-score [5]	PBM binding z-score [6]	PBM binding z-score [7]	PBM binding z-score [8]	PBM binding z-score [9]	PBM binding z-score [10]	PBM binding z-score [11]	PBM binding z-score [12]	PBM binding z-score [13]	PBM binding z-score [14]	PBM binding z-score [15]	PBM binding z-score [16]	PBM binding z-score [17]	PBM binding z-score [18]
GCTCGGAGGACAAGGTCATAGCTTTGTCCGTAGA	0.27	1.58	-0.805	-1.25	1.11	3.46	0.287	3.71	-0.351	3.79	3.41	4.23	3.99	1.8	4.34	3.56	2.14	2.26
TCTTGTAGATCAGCAGGTTAAGATAGCTGGCCAA	1.75	0.446	0.0165	0.121	0.155	0.31	-0.37	0.429	-0.336	0.168	-0.0544	-0.0434	-0.135	0.631	0.48	0.172	-0.238	-0.295
ACAGACAGGTGTTGAAGGTAACTCAGGCTATCAT	-0.116	-0.388	-0.275	0.107	-0.0576	-0.158	0.379	0.0742	-0.513	-0.084	-0.0362	-0.0194	0.114	-0.19	0.0702	0.786	0.073	-0.587
CAAACTAGTTCACGAAAGGTCAAAGTCGAATGAC	2.5	3.57	1.49	0.645	5.52	6.88	5.53	7	3.03	4.89	5.1	6.68	6.48	3.07	7.49	4.5	1.16	4.41
CCAACTGGGCCATCAGGTCATTGATATCAACGTT	5.15	4.92	-0.74	0.0786	1.32	1.59	0.906	1.67	0.182	2.05	2.79	2	2.2	0.763	1.46	3.19	3.32	2.04
TCGAGTAGGTTAGGCGGGGCATTCAGCCAACATA	1.73	1.84	0.466	0.361	-0.143	0.191	-0.273	0.0737	-0.554	0.48	0.241	0.2	-0.0839	-0.0244	0.0673	0.994	-0.341	0.0165
ACAGACAGGTGGGTGAAGGTAACTCAGCTGGACG	0.962	1.16	0.32	-0.724	0.276	-0.217	0.171	0.0103	-0.0597	0.155	0.378	0.052	0.248	-0.598	0.193	0.52	-0.174	-0.176
TATACAGGGTTAAAGGCCAGAGTACGAATGTCGA	0.697	2.95	1.23	1.68	1.75	1.82	0.41	2.44	0.668	2.13	1.55	2.41	1.59	0.596	3.28	1.56	0.124	0.851
CCGACTGGGGCATAAGGTTATCATAAGCCAGCCC	2.88	3.27	-0.987	-0.567	1.33	0.386	0.0103	1.34	-0.22	1.32	1.53	1.8	0.973	-0.174	1.14	1.78	0.629	0.13
AGAATGAGGTTACCGAAGATCAGGGAAACGCTTG	3.97	3.55	0.906	0.381	0.444	1.61	-0.388	2.46	-1.23	2.19	0.586	2.27	1.76	1.5	2.87	3.05	0.672	0.193
CCCAGTTGGTCAAGGTCACACACGCTATAGGTAC	1.74	3.31	2.05	0.443	4.04	4.46	3.52	4.63	2.32	4.24	4.34	4.75	4.74	2.13	4.74	4.16	4.46	4.2
TAGCCTAGGTCAGATCTGGCCAGTATACGCTATA	0.589	1.44	-0.455	-0.0508	-0.0754	0.447	-1.1	0.766	-1.06	2.98	1.82	2.73	3.49	-0.24	1.3	2.57	-0.423	-0.751
GCATGTAGATCAAGGTTAAGAAAGACTAAGCTAA	1.08	0.797	-0.718	-0.329	-0.173	0.293	-0.179	0.536	-0.356	0.552	-0.0945	0.235	0.318	0.0216	0.645	1.26	-0.345	-0.573
CCTCGGAGGATAGAAGGTCAGAGCTGTCCGCTTT	0.306	0.12	-1.89	-1.62	1.56	1.38	-0.0463	1.82	0.234	2.29	2.9	2.17	2.05	-0.11	1.52	1.66	-0.386	-0.101
GCTGCAAGGTCAGGTTGGTCAGCTAACGGGTACG	1.24	1.7	-0.124	-0.859	1.91	2.44	-0.0524	3.02	0.176	4.4	3.9	4.56	5.49	2.04	3.72	3.26	1.48	1.23
